# Hits are enriched below; roughly 18% of the tested compounds scored in any of these assays.
# Gal4-VP16 FLuc: Gal4-VP16 reporter inhibition counter-screen; Drosophila S2 Gal4-VP16 UAS-luciferase, luminescence, 20 h; Potency, µM (doses to about 53.6 µM), for inactives: top-dose activity, negative = inhibition, hits mostly inhibitors; hit rate 3.5% among 310,000; AID 2546;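 further: Gal4-VP16 expression switched on by copper sulfate through the metallothionein promoter; potency means the concentration at half of the fitted maximal effect; nearly all actives have a fitted effect of over 50% in size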
# RORg inh: ROR gamma (mouse) transcription inhibition; P51450; Drosophila S2 Gal4-RORgamma UAS-luciferase reporter, 20 h; Potency, µM (titrated, usually from 53.6 µM), for the others: at the top dose activity change, negative = inhibition, most hits filed as inhibitors; hit rate 5.4% among 310,000; AID 2551; further: potency means the concentration at half of the fitted maximal effect; nearly all actives have a fitted effect of over 60% in size
# Target sequence (P51450 whole entry, looked up, the tested form may be a part): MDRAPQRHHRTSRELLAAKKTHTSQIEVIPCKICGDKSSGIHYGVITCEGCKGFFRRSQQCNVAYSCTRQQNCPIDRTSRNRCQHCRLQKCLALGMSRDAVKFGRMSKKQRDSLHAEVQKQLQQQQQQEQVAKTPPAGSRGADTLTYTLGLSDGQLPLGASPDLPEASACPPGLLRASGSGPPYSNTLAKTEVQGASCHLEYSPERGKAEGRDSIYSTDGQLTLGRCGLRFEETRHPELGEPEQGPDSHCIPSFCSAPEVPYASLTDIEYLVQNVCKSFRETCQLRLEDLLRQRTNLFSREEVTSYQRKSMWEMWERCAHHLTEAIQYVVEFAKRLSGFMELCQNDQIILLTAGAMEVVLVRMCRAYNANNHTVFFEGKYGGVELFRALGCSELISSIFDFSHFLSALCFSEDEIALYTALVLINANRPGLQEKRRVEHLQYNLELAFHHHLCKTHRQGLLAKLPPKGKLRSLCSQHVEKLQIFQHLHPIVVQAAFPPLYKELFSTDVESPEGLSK
#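 Schneider cells (Drosophila), stable Gal4 DBD–ROR gamma + UAS-luc; 1 hr cmpd preincubation; Cu2+ induction 700 uM final; 20 hr ambient; luminescence.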
# TDP1 cell noCPT: qHTS for Inhibitors of human tyrosyl-DNA phosphodiesterase 1 (TDP1): qHTS in cells in absence of CPT. Potency, µM (titrated, usually from 46.2 µM), for the others: at the highest dose activity change, negative = growth inhibition, actives largely listed as inhibitors. DT40 Tdp1-/- hTDP1 cells, no CPT, ATP luminescence, 48 h. hit rate 15% among 420,000; further: potency means the concentration at half of the fitted maximal effect; nearly all actives have a fitted effect of over 55% in size
#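 DT40 Tdp1-/-;hTDP1 cells, no CPT (DMSO vehicle only), 400 cells/well; compounds pin-transferred; ≥48 hr, 37 °C; CellTiter-Glo 30 min RT dark, luminescence read.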
# TDP1 cell CPT: DT40-hTDP1 cell growth loss with CPT; Potency, µM (titrated, usually from 46.2 µM), inactives show top-dose activity change, negative = growth inhibition, most hits filed as inhibitors; chicken DT40 Tdp1-/-;hTDP1 cells + 20 nM CPT, ATP luminescence, 48 h; AID 686979; hit rate 12% among 420,000; further: potency means the concentration at half of the fitted maximal effect; nearly all actives have a fitted effect of over 55% in size
#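 Cell growth measured by CellTiter-Glo luminescence after a minimum 48 h, 37 C compound exposure with 20 nM CPT in Tdp1-knockout DT40 cells stably expressing hTDP1, seeded 400/well; qHTS titration format.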
# LDHA block: inhibitors of human lactate dehydrogenase A | P00338 | purified LDHA, NADH/diaphorase-resazurin fluorescence; stronger effect = lower value | activity change, % (values are at about 110 or 230 µM) | hit rate 0.15% among 480,000 | AID 1347041; in the data active means activity change below about -30%; inconclusive means mostly about -25% to -30%;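 further: plate controls were DMSO wells for no effect and wells without enzyme for full effect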
#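 Enzyme activity of human lactate dehydrogenase 5 (2 nM; 0.06 mM NADH, 0.2 mM pyruvate, 5 min, RT) is measured via a resazurin/diaphorase fluorescence readout of residual NADH.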
# IL1B secr inh: inflammasome signaling inhibition, IL-1 beta readout; THP-1 LPS/ATP IL-1B secretion, AlphaLISA, 16 h; stronger effect = lower value; activity change, % at 57.5 µM; hit rate 4.7% among 360,000; in the data active means activity change below about -50%; inconclusive means mostly about -30% to -49%
#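 THP-1 cells pretreated 1 hr with compounds (up to 57.5 uM final), then stimulated with LPS (250 ng/mL final) plus ATP (1.25 mM final); secreted IL-1B measured by AlphaLISA after 16 hr, decreased signal indicating inhibition.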
# Numbers without * were called inactive; i = inactive; ? = inconclusive; · = no result given; [ ] = remark or other dose. Unless noted, the call rests on the fitted dose curve; in most records, active means well fitted curve in the direction sought with a large enough effect; inconclusive means small, poorly fitted or top-dose-only effect, or another doubt; inactive means no such curve, though single readings can be large; an effect the other way counts as inactive or inconclusive. Unless noted, on the % scale 0 is the no-effect control and ±100 the full control effect.
SMILES,Gal4-VP16 FLuc,RORg inh,TDP1 cell noCPT,TDP1 cell CPT,LDHA block,IL1B secr inh
Cc1cc(C)n(CCC(=O)N/N=C/c2ccc(O)cc2O)n1,-10.1%,?,23.1µM*,?,7.0,98.1
Cn1c(=O)c2c(nc(Br)n2Cc2ccc(Cl)cc2)n(C)c1=O,·,·,·,·,-10.1,·
O=C(NCc1ccco1)c1ccc2c(c1)N(Cc1ccccc1)CCS2,-7.8%,-2.8%,-11.9%,-14.5%,-2.9,?
O=C1NC2(CCCCC2)NN1c1ccc(Br)cc1,·,·,·,·,-0.2,·
CC(=O)N1c2ccc(S(=O)(=O)N3CCC(C(=O)N4CCN(c5cc(Cl)ccc5C)CC4)CC3)cc2CC1C (stereo not given),0.4%,11.9%,9.2µM*,10.3µM*,-4.0,-15.7
COc1ccc(C(=O)c2ccc3oc(-c4ccc(OC)cc4)c(-c4ccc(O)cc4)c3c2)cc1,·,·,9.2µM*,?,-0.1,-18.7
Cc1[nH]c2ccccc2c1CN1CCC(CO)(Cc2ccccc2)CC1,7.3%,2.4%,?,13µM*,-0.4,-15.7
Cc1ccc(-c2ccc(=O)n(CCC(=O)N3CCN(c4ccccc4)CC3)n2)cc1,1.3%,30.9%,?,0.9%,-6.1,?
CCCCc1c(O)nc(SCC(=O)c2ccccc2)[nH]c1=O,·,17.6%[0.365 µM],?,?,0.0,18.0
COc1cc(C(=S)N2CCN(CCO)CC2)ccc1OCc1ccc(C)cc1,·,·,·,·,5.7,·
NC(=O)c1cccc(-c2ccnc3c2CC(C(=O)NCc2ccco2)O3)c1 (stereo not given),·,·,2.91µM*,3.66µM*,-0.1,58.2
CCCNC(=S)NC(C)C12CC3CC(CC(C3)C1)C2 (stereo not given),·,·,·,·,-6.7,·
Cn1c(SCc2csc(-c3ccsc3)n2)nnc1C1CC1,·,·,·,·,5.4,·
Cc1nn2c(nnc3c(=O)n(-c4cc(Cl)cc(Cl)c4)ccc32)c1-c1ccccc1,·,·,·,·,4.7,·
Clc1cccc(Cl)c1CO/N=C/c1c(-c2ccccc2)nc2n1CCS2,-2.4%,7.08µM*,20.6µM*,18.4µM*,0.0,-15.4
CC12CC3CC(C)(C1)CC(C(=O)NC(=S)N1CCOCC1)(C3)C2,2.82µM*,1.12µM*,-9.3%,-5.5%,-7.2,-14.9
C/C=C(/C)C(=O)OC1C(OC(C)=O)[C@@]2(CO)C(O)C[C@@]3(C)C(=CCC4[C@@]5(C)CCC(OC6OC(C(=O)O)[C@@H](O[C@@H]7OC(CO)C(O)C(O)C7O)C(O)[C@H]6O[C@@H]6OC(CO)C(O)C(O)C6O)[C@](C)(CO)C5CC[C@@]43C)C2CC1(C)C (stereo not given in full),-17.6%,-21.3%,?,?,·,·
Cc1cccc(C)c1-n1nnnc1SC(C(=O)N1CCOCC1)c1ccccc1 (stereo not given),·,·,·,·,2.3,·
S=c1nc(-c2ccccc2)[nH]n1-c1ccccc1,11.2µM*,7.94µM*,23.1µM*,-19.9%,-8.4,6.5
CCN1C(=O)/C(=C/c2nc3ccccc3c(=O)n2-c2ccc(C)cc2)c2ccccc21,-21.7%,?,18.4µM*,23.1µM*,-13.8,·
c1ccc2c(NC3CCCC3)nnc(NC3CCCC3)c2c1,2.8%,-0.7%,16.4µM*,?,-8.2,-23.9
CCc1nc2ccccc2n1CCCCOc1ccc(Cl)cc1,·,·,?,20.6µM*,-0.4,·
CC(C)Oc1ccc(CN=C(N)N=C(N)N)cc1Cl,-4.3%,7.4%,13µM*,?,-5.4,-27.5
COc1ccc(-n2c(=O)c3c(c4cc(OC)ccc4n3C)n(CC(=O)NCC3CCCO3)c2=O)cc1 (stereo not given),·,·,?,-5.4%,-6.7,·
Cn1c2ccc(Br)cc2c2nnc(SCn3nnc4ccccc43)nc21,·,·,·,·,2.8,·
SMILES,Gal4-VP16 FLuc,RORg inh,TDP1 cell noCPT,TDP1 cell CPT,LDHA block,IL1B secr inh
COc1ccc(Cl)cc1CNC(=O)c1scnc1C,·,·,·,·,-17.7,·
Cc1ccc(Cn2ncc3c(N4CCCC4)ncnc32)cc1,-1.0%,18.8%,?,?,-4.4,-20.3
CCCCNC(=O)c1nc(-c2cccs2)oc1-c1ccc(Cl)cc1,·,·,14.6µM*,?,0.1,-5.1
COc1ccc2c(c1)C(=NNC(=O)c1ccccn1)c1cc(OC)ccc1-2,3.98µM*,2.82µM*,2.59µM*,4.61µM*,-3.1,-8.1
COc1cccc(C2(O)CC(C(F)(F)F)=NN2C(=O)c2ccccn2)c1 (stereo not given),6.31µM*,1.58µM*,-10.4%,?,-5.4,-13.4
NC(=O)CCNc1ccccc1Cl,·,·,·,·,6.2,·
Cc1oc(-c2ccc(C(=O)N3CCN(C)CC3)cc2)nc1CN1CCc2ccccc21,·,·,·,·,0.0,·
O=C1C(=O)N(CCN2CCOCC2)C(c2ccc([N+](=O)[O-])cc2)/C1=C(/O)c1ccc2c(c1)OCO2 (stereo not given),11.2µM*,7.94µM*,-7.8%,-1.2%,5.2,i
CONC(=O)C(C)c1ccc2cc(OC)ccc2c1 (stereo not given),·,·,·,·,0.1,·
CSc1ccccc1-c1cnc2cccnn12,·,·,-27.9%,-19.4%,-7.9,-54.3*
Cc1nn(Cc2ccc(F)cc2)c(C)c1NC(=O)Nc1ccc2c(c1)OCO2,·,·,·,·,-2.7,·
CCN(CC)C(=O)N1CCC(C(=O)NCC2(c3ccc(F)cc3)CC2)CC1,·,·,·,·,-0.1,·
Nn1c(COc2cccc(Cl)c2)nc2ccccc2c1=O,7.8%,?,-12.5%,4.1%,-7.7,-10.2
CC(C)(C)C(=O)Cn1ncc(Cl)c(Cl)c1=O,1.4%,-109.4%,10.3µM*,16.4µM*,-7.9,-100.5*
CC(C)c1ccc(-c2cc(C(=O)N3CCOCC3)c3cc(Br)ccc3n2)cc1,8.0%,?,?,?,-5.9,-72.7*
C[C@@H]1OC(OC2CC[C@@]3(C)C(CC[C@@]4(C)C3CC=C3C5CC(C)(C)CC[C@]5(C(=O)OC5OCC(O)[C@@H](O)[C@@H]5OC5O[C@@H](C)[C@H](O[C@H]6OC(CO)C(O)C(O)C6O)C(O)C5O)C(O)C[C@@]34C)C2(C)C)C(O)C(O)[C@H]1OC1OCC(O)C(O)[C@H]1O (stereo not given in full),?,-19.9%,?,14.6µM*,·,·
Fc1ccc(C(Nc2ccccc2Cl)c2nnc(-c3ccccc3Cl)o2)cc1 (stereo not given),·,·,20.6µM*,?,-2.9,·
COc1ccccc1C1C(C(C)=O)=C(C)N=c2s/c(=C\c3cc(OC)c(OC)c(OC)c3)c(=O)n21 (stereo not given),-3.3%,8.6%,20.6µM*,16.4µM*,4.8,9.4
COc1ccccc1NC(=O)CC1C=CCC1 (stereo not given),·,·,·,·,-12.4,·
COc1ccc(-c2noc(CN(C(=O)c3ccoc3C)C(C)C)n2)cc1,-1.7%,21.0%,?,-25.8%,-5.5,-10.7
Cc1cc(C)cc(NC(=O)c2cc(S(=O)(=O)N3CCOCC3)cn2C)c1,·,·,-11.8%,7.6%,-2.1,·
Cc1ccsc1C(=O)NC(CC(=O)O)c1cccs1 (stereo not given),·,·,·,·,-3.1,·

# Assay outcomes deposited in PubChem by National Center for Advancing Translational Sciences (NCATS).
